Measured values from PubChem BioAssay (EPA / NIEHS).
Results filed as inconclusive are left out. Active and inactive are the calls of the source. How the source made its calls, unless noted: active means hit-call score of the fitted dose curve at least 0.9, where 1 is the maximum; inactive means score below 0.9.

Columns and labels:
[1] = test system: Brachyury (BRA) Protein Expression, TBXT (gene 6862); assay: CCTE_Deisenroth_DEVTOX-GLR_Endo_BRA: CCTE's DevTox GLR-Endo Assay Evaluation of Brachyury (BRA) Protein Expression, Deisenroth Lab (AID 2284417)
Summary of the method: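 Read-out: BRA+ cell count divided by total cell count by high-content imaging (5 fields per well), expressed relative to 0.2% DMSO solvent control. RUES2-GLR cells dosed twice over a 48 h differentiation; concentrations 1 nM - 200 uM.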

[2] = CCTE_Deisenroth_DEVTOX-GLR_Endo_CellCount: Viability Assessment in CCTE's DevTox GLR-Endo Assay, Deisenroth Lab (AID 2284420)
Summary of the method: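 Human pluripotent RUES2-GLR line; 24 h pre-seed; 48 h endoderm-directed differentiation; 2 doses, q24h; 10 conc., 1 nM - 200 uM; fix + nuclear dye; 5 fields/well imaged; readout = nuclei count, % change vs 0.2% DMSO; n=4.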

[3] = test system: SRY-box transcription factor 17 (SOX17) Protein Expression, Deisenroth Lab, SOX17 (gene 64321); assay: CCTE_Deisenroth_DEVTOX-GLR_Pluri_SOX17: CCTE's DevTox GLR-Pluri Assay Evaluation of SRY-box transcription factor 17 (SOX17) Protein Expression, Deisenroth Lab (AID 2284427; active means hit-call score of the fitted dose curve at least 0.9, where 1 is the maximum)
Summary of the method: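 Human RUES2-GLR pluripotent line; 24 h seeding, 48 h defined-media differentiation, 2 doses q24h, 10 conc 1 nM - 200 uM. Fix, nuclear stain, image 5 fields/well. Endpoint = %SOX17+ minus 0.2% DMSO; n=4.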

[4] = test system: SRY-box transcription factor 2 (SOX2) Protein Expression, Deisenroth Lab, SOX2 (gene 6657); assay: CCTE_Deisenroth_DEVTOX-GLR_Pluri_SOX2: CCTE's DevTox GLR-Pluri Assay Evaluation of SRY-box transcription factor 2 (SOX2) Protein Expression, Deisenroth Lab (AID 2284428)
Summary of the method: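 Steps: seed RUES2-GLR cells for 24 h; start 48 h differentiation in defined media; dose test chemicals at 0 and 24 h (1 nM–200 uM); fix, stain nuclei, image; compute SOX2+ percentage against 0.2% DMSO wells.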

[5] = test system: Brachyury (BRA) Protein Expression, Deisenroth Lab, TBXT (gene 6862); assay: CCTE_Deisenroth_DEVTOX-GLR_Pluri_BRA: CCTE's DevTox GLR-Pluri Assay Evaluation of Brachyury (BRA) Protein Expression, Deisenroth Lab (AID 2284429; active means hit-call score of the fitted dose curve at least 0.9, where 1 is the maximum)
Summary of the method: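 RUES2-GLR human pluripotent cells differentiated 48 hours with two chemical exposures 24 hours apart, 10-point series 1 nM–200 uM. Fixed, nuclear-stained, imaged; endpoint is percent BRA+ cells minus 0.2% DMSO control.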

[6] = CCTE_Deisenroth_DEVTOX-GLR_Pluri_CellCount: Viability Assessment in CCTE's DevTox GLR-Pluri Assay Evaluation of Total Cell Counts, Deisenroth Lab (AID 2284430)
Summary of the method: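 RUES2-GLR human pluripotent cells, seeded 24 h, then differentiated 48 h with two chemical exposures 24 h apart; 10-point series 1 nM - 200 uM. Fixed, nuclear-stained, imaged (5 fields/well); nuclei count as % change vs 0.2% DMSO.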

Measured: outcome

C=CC(N)=O
inactive: all assays above

CC1=C2C[C@H]3[C@@H](CC=C4C[C@@H](O)CC[C@@]43C)[C@@H]2CC[C@]12O[C@@H]1C[C@H](C)CN[C@H]1[C@H]2C
inactive: all assays above
